Screening data deposited in PubChem BioAssay by Buhrlage Lab, Dana-Farber Cancer Institute and Novartis Institutes for BioMedical Research (Cambridge, Mass).
This is a sample that favours compounds with a hit; in the whole collection about 13% have one here.
USP17 inh – human USP17-like deubiquitinase inhibition | A8MUK1 | purified USP17, Ub-rhodamine cleavage fluorescence, 3 h | inhibition, % at 50 µM | 47,000 compounds, 6.5% hits
USP10 inh – human USP10 deubiquitinase inhibition. purified USP10, Ub-rhodamine fluorescence, 60 min. inhibition, % at 20 µM. 47,000 compounds, 1.1% hits. AID 1645856
USP28 block – human USP28 deubiquitinase inhibition. Q96RU2. purified USP28, Ub-rhodamine cleavage fluorescence, 30 min. inhibition, % at 25 µM. 47,000 compounds, 3% hits. AID 1645857
USP30 inh – inhibitors of human USP30 deubiquitinase. inhibition, % at 25 µM. 47,000 compounds, 5.3% hits. AID 1645860. Q70CQ3. purified USP30, Ub-rhodamine cleavage fluorescence
USP8 inh – human USP8 deubiquitinase inhibition. P40818. AID 1645853. purified USP8, Ub-rhodamine cleavage fluorescence, 30 min. inhibition, % at 20 µM. 47,000 compounds, 4.2% hits
Starred values were filed as active, the others as inactive; i = inactive; nt = not tested or not shown. Cut-off read from the data, not from the text of the source: active = inhibition above about 30%; inactive = the rest.

SMILES	USP17 inh	USP10 inh	USP28 block	USP30 inh	USP8 inh
O=C(NC(Cc1ccccc1)c1nnc(N2CCCCCC2)o1)C1CCC1 (stereo unspecified)	11	0	11	18	18
CCC(=O)N1CCN(c2nc3c(s2)CC(C(=O)NCc2cccnc2)CC3)CC1 (stereo unspecified)	0	0	-8	-2	-4
O=C(CSc1ccc(N2CCC(C(=O)NC3CC3)CC2)nn1)Nc1cccc(Cl)c1	38*	-7	-18	-91	-10
CNC(=O)N1CCc2nc(N3CCc4ccccc4C3)[nH]c(=O)c2CC1	0	-3	-1	-25	9
COc1ccc(CC(=O)Nc2cccc(-c3nc4ncccc4o3)c2)cc1OC	-26	-1	55*	0	6
CCOc1ccc(CNC(=O)c2[nH]c3ccc(OC)cc3c2N2CCCC2=O)cc1	nt	-3	8	21	-7
O=c1[nH]c(NC2CCN(Cc3nnnn3Cc3ccc4c(c3)OCO4)CC2)nc2c1CCCC2	0	0	8	38*	-1
CCN(CC)c1ncnc2c1sc1nc(-c3ccccc3)c3c(c12)CCC3	-36	-9	-30	-45	-20
CCOc1ccc2c(c1)c(=O)c(C(=O)c1ccccc1)cn2CC(=O)Nc1ccccc1	60*	29	-3	-22	43*
COc1cccc(CNC(=O)C2=Cc3cccc(OC)c3OC2)c1	-103	-1	60*	0	20
O=C(NC(Cc1c[nH]c2ccccc12)c1nc2ccccc2[nH]1)c1ccccc1 (stereo unspecified)	34*	-7	-2	-38	42*
O=C(O)c1cnn2c3c(cnc12)CCCCCC3	-5	0	7	2	-1
O=c1[nH]c(=O)n(Cc2ccccc2)c2c1CN(Cc1ccccc1)CN2	15	5	13	-8	12
COC(=O)c1ccc2c(=O)n(CCCCCC(=O)NCc3cccc(Cl)c3)c(=O)[nH]c2c1	31*	39*	16	62*	65*
Cc1ccccc1OCC1=NN2C(=N)/C(=C/c3cn(Cc4ccccc4)c4ccccc34)C(=O)N=C2S1	11	-3	-7	-31	1
NC(=O)c1cccc(NC(=O)c2cccc(Oc3ccccc3)c2)c1	6	-3	15	-4	10
CN1[C@@H](CCC(=O)NCc2ccccc2)CNC(=O)[C@@H]2[C@H]1CCN2Cc1ccccn1	-87	-6	-23	-163	-62
CCn1c(=O)n(CC(=O)c2ccccc2)c2c(C(N)=O)nc(-c3ccc(C)o3)nc21	34*	0	-8	-18	-5
CC(C)c1noc(-c2ccn3c(CC(=O)Nc4ccccc4)nnc3c2)n1	3	8	-5	0	40*
O=C(NCc1ccco1)c1ccc2c(=O)nc3c(-c4ccccc4)n[nH]n3c2c1	11	7	nt	nt	1
COc1ccc(-c2c(-c3ccc(OCCN4CCOCC4)cc3O)n[nH]c2C)cc1OC	1	-2	-16	-24	55*
C[C@H]1OC(=O)c2c(O)cc3c(c2[C@H]1O)C[C@H]1[C@@]2(C)C=CC(=O)C(C)(C)[C@@H]2C[C@H](O)[C@]1(C)O3	-8	-2	-4	-8	-4
O=C(c1cnn2cccnc12)N1CCC(c2ccn3nccc3n2)CC1	18	7	15	33*	4
COc1ccc(CCc2nnc(-c3cnc4onc(C5CC5)c4c3)o2)cc1	14	10	3	4	14
COc1cccc(NC(=O)[C@H](C)NC(=O)c2cc3c(OC)c(OC)ccc3[nH]2)c1	47*	3	0	-24	81*
SMILES	USP17 inh	USP10 inh	USP28 block	USP30 inh	USP8 inh
COc1ccccc1CNC(=O)Cc1cc(-c2ccc(F)cc2)on1	15	1	-12	0	-8
COc1ccc(-n2c(=O)c(CCC(=O)O)nc3ccccc32)cc1	50*	-1	-7	-45	15
CCOc1ccc2c(c1)c(=O)c(C(=O)c1ccc(C)cc1)cn2CC(=O)Nc1ccc(OC)cc1	56*	16	4	-4	0
CCc1nc2c(c(=O)c3ccccc3n2C)c(=O)n1-c1ccc(C)cc1	49*	5	nt	nt	31*
Cc1ccc(NCc2cc3c(-c4cccc(F)c4)nn(-c4ccccc4)c3[nH]c2=O)cc1C	-88	36*	-77	-349	37*
CC1CCCN(S(=O)(=O)c2ccc(-n3cnc(C(=O)NC4CC4)c3)nc2)C1 (stereo unspecified)	45*	25	7	32*	19
Cc1cc(O)c2c(C)c(CC(=O)N[C@@H](CCCNC(N)=O)C(=O)O)c(=O)oc2c1	8	2	13	0	7
